# Measurements from PubChem BioAssay AID2685 (National Center for Advancing Translational Sciences (NCATS), 2010).
# Among all 320,000 compounds or so, about 2,100 (0.66%) were called active. Not shown: some 53% with an inconclusive outcome. The sample holds actives, similar compounds and a random draw of the others, so the mix is not that of the screen. The call rests on the fitted dose curve; in most records, active means well fitted inhibition curve with a large enough effect in the signal ratio, with a control signal flat (not every such curve was filed as active); inconclusive means small, poorly fitted or top-dose-only effect, or effect the other way, or a change in a side signal; inactive means flat fitted curve, though single readings scatter; the % refers to the signal ratio.
# Assay: qHTS Assay for Lipid Storage Modulators in Drosophila S3 Cells;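 on cell number change: cells counted by Cell Tracker Red CMTPX staining in the red channel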; on lipid storage change, negative = inhibition: on the % scale 0 is the no-effect control and ±100 the full control effect
# Conditions: BODIPY lipid droplet fluorescence, 18-24 h, cells fed with added oleic acid; cell number change: measured here: cell count max response; series mostly up to 46.1 µM; lipid storage change, negative = inhibition: at the top concentration
# Method in brief: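 Drosophila S3 cells loaded with oleic acid (400 uM, as added) and compounds at several concentrations; lipid droplets imaged by 488-nm laser-scanning cytometry, 500–530 nm intensity and object ratio to cell channel. Percent activity normalized to 20 uM Triacsin C.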
# Potency means the concentration at half of the fitted maximal effect.
Compound,"lipid storage change, negative = inhibition",cell number change,Potency,outcome
Cc1ccc(NC(=O)CSc2ccccc2NC(=O)c2ccccc2Cl)cc1Cl,–,13.7%,–,inactive
Cc1nn(C(C)C(=O)O)c(C)c1[N+](=O)[O-] (stereo unspecified),-18.1% (inactive),3.58%,–,–
Fc1ccc(-c2cc(C(F)(F)F)nc(NCc3cccs3)n2)cc1,11.1% (inactive),10.1%,–,–
O=C(Nc1nccs1)c1ccc(-c2ccc(Cl)cc2Cl)o1,-9.27% (inactive),-16.9%,–,–
CCCCCCC(=O)NN1CCN(C)CC1,–,-18.7%,25.9 µM (active),–
CCOC(=O)C1CCN(C(=O)Cn2cc(C(=O)C3CC3)c3ccccc32)CC1,10.5% (inactive),3.64%,–,–
Cc1cc(C(=O)CN2C(=O)C(=O)N(Cc3ccccc3)C2=O)c(C)n1Cc1ccc(F)cc1,18.7% (inactive),-8.57%,–,–
COc1cnc(-c2ccccc2)nc1Sc1ccccc1,9.35% (inactive),14.5%,–,–
COc1ccc(-n2c(C)cc(/C=C3\SC(=S)N(Cc4ccco4)C3=O)c2C)cc1,-4.8% (inactive),-10.6%,–,–
CC(C)(C)C1CCC(C(=O)Nc2ccc(N3CCOCC3)cc2N2CCOCC2)CC1 (stereo unspecified),–,2.76%,0.0731 µM (active),–
O=C(O)c1ccc2nc(-c3ccccc3)c(-c3ccccc3)nc2c1,-8.03% (inactive),-2.52%,–,–
CCn1c(SC)nc2cc(S(=O)(=O)N3CCCCC3)ccc21,1.06% (inactive),-3.03%,–,–
COc1cc2c(cc1OC)C(C(=O)NCc1cccnc1)C(c1cccnc1)N(C)C2=O (stereo unspecified),–,-0.81%,–,inactive
CCOC(=O)N1CCN(C(=O)/C=C/c2c(C)nn(-c3ccc(F)cc3)c2Cl)CC1,-7.33% (inactive),-7.81%,–,–
CCc1nn(CC(=O)NCCCN(CC)c2cccc(C)c2)c(=O)c2cc3occc3n12,8.48% (inactive),-11.1%,–,–
Cc1ccccc1S(=O)(=O)Cc1ccc(C(=O)NC2CCCCC2C)o1 (stereo unspecified),–,–,–,inactive
CCOC(=O)NC(=O)CSc1cc(C)c2cc(C)cc(C)c2n1,4.15% (inactive),-6.06%,–,–
CCOC(=O)/C(=N\Nc1cccc(Cl)c1)Sc1nnc(-c2ccc(OC)cc2)n1C,13.8% (inactive),1.18%,–,–
CCc1ccc(NC(=O)C/C(C)=N/NC(=O)OCc2ccc(OC)cc2)cc1,4.54% (inactive),1.96%,–,–
Cc1ccc(N=Cc2ccc(O)cc2O)cc1F,–,–,–,inactive
CCOc1ccc(S(=O)(=O)N2CCC(C(=O)NCc3ccncc3)CC2)cc1Cl,29.2% (inactive),-18.4%,–,–
COc1ccc(-c2nc(SC(C)C(=O)NC3CC3)n[nH]2)cc1 (stereo unspecified),–,-10%,1.84 µM (active),–
COc1cccc(C2/C(=C(/O)c3ccc4c(c3)OCO4)C(=O)C(=O)N2CCN2CCOCC2)c1 (stereo unspecified),–,25.8%,–,inactive

Compound,"lipid storage change, negative = inhibition",cell number change,Potency,outcome
N=c1c(C(=O)NC2CCCC2)cc2c(=O)n3ccccc3nc2n1C1CCCC1,0.118% (inactive),-15.6%,–,–
COc1ccc(/C=C(\C#N)c2nc3ccc(C)cc3[nH]2)cc1Oc1ccc(C(F)(F)F)cc1[N+](=O)[O-],–,–,8.2 µM (active),–
O=C(CCCN1C(=O)S/C(=C/c2ccccc2)C1=S)Nc1ccc(C(=O)O)cc1,-1.46% (inactive),10.3%,–,–
O=C(NC(N1CCOCC1)C(Cl)(Cl)Cl)c1cc([N+](=O)[O-])cc([N+](=O)[O-])c1 (stereo unspecified),2.11% (inactive),–,–,–
Cc1ccc(C(=O)N/N=C/c2ccc(-c3cccc(Cl)c3)o2)cn1,-1.13% (inactive),8.19%,–,–
COC(=O)c1ccc(Cl)c(NC(=O)CN2CCN(Cc3ccccc3)CC2)c1,-0.436% (inactive),2.04%,–,–
CC1CCN(c2ccc(NC(=O)c3cccnc3)cc2)CC1,–,-20.1%,20.6 µM (active),–
Cc1cc(C)c(OCC(O)CNC(C)(C)C)c(C)c1 (stereo unspecified),-0.87% (inactive),1.51%,–,–
COCCNC(=O)CCCn1c(=O)c2cc(OC)c(OC)cc2n(CC(=O)c2ccc(Cl)cc2)c1=O,-0.141% (inactive),-4.78%,–,–
CN(Cc1ccccc1)S(=O)(=O)c1cccs1,–,5.69%,–,inactive
CCOC(=O)c1cccc(N2C(N)=NC(N)=NC2(C)C)c1,1.48% (inactive),6.64%,–,–
CCNC(=S)Nc1cccc([N+](=O)[O-])c1,13.2% (inactive),16.5%,–,–
O=C1CC(N2CCN(C/C=C/c3ccccc3)CC2)C(=O)N1CCc1ccccc1 (stereo unspecified),–,-18.6%,3.26 µM (active),–
CC(=O)c1ccc(Oc2cc(C(F)(F)F)cnc2C(N)=O)cc1,–,26.2%,–,inactive
Cc1cccc(N2CCN(C(=O)c3ccc(CNc4c(N5CCC(C)CC5)c(=O)c4=O)cc3)CC2)c1C,-0.571% (inactive),1.91%,–,–
O=C(NCCc1ccc(F)cc1)Nc1ccc([N+](=O)[O-])cc1,–,18.2%,13 µM (active),–
O=C(COC(=O)Cn1cnc2ccccc21)NCCC1=CCCCC1,-86.9% (inactive),-15.3%,–,–
Cc1ccc(S(=O)(=O)N/N=c2\oc3ccccc3cc2C(=O)Nc2cccc(C)c2)cc1,19.4% (inactive),-24.3%,–,–
CCOC(=O)C1(CCOC)CCN(Cc2ccc(C3CCCCO3)s2)CC1 (stereo unspecified),-17.6% (inactive),-8.03%,–,–
CCN(Cc1ccccc1)C(=O)CS(=O)(=O)c1ccccc1,-5.16% (inactive),0.704%,–,–
Cc1ccc(OCCn2cc(C(=O)O)c3ccccc32)cc1,-6.41% (inactive),6.58%,–,–
Cc1ccc(/C=C/C(=O)N(Cc2cccs2)C2CCS(=O)(=O)C2)cc1 (stereo unspecified),18.4% (inactive),11.3%,–,–
C/C(Cn1nnc([N+](=O)[O-])n1)=N\NC(=O)c1ccc(C)cc1,-2.12% (inactive),24.7%,–,–

Compound,"lipid storage change, negative = inhibition",cell number change,Potency,outcome
COc1ccccc1N=Nc1c(C)[nH]n(-c2ccccc2)c1=O,–,0.338%,14.6 µM (active),–
CC(Nc1nc2ncn(Cc3ccccc3)c2c(=O)[nH]1)C(=O)O (stereo unspecified),1.98% (inactive),-0.475%,–,–
CCCCCCCCCCOC(=O)C[N+](C)(C)C/C=C(/C)Cl,–,-24.8%,2.06 µM (active),–
COc1ccc(C(CC(=O)O)NS(=O)(=O)c2ccc(C)cc2)cc1OC (stereo unspecified),-9.46% (inactive),-5.13%,–,–
Cc1cccc(NC(=S)NC(C)C(c2ccccc2)N2CCN(C)CC2)c1C (stereo unspecified),-11.9% (inactive),-10.3%,–,–
O=C(NCCO)c1cccc(Cl)c1,–,-4.89%,25.9 µM (active),–
CCOC(=O)C1(Cc2cccc(Cl)c2)CCCN(C(=O)c2cc(C)on2)C1 (stereo unspecified),-14.8% (inactive),6.36%,–,–
CCOc1cc(C(c2c(C)[nH][nH]c2=O)c2c(C)[nH][nH]c2=O)ccc1OS(=O)(=O)c1ccccc1,–,-2.58%,29.1 µM (active),–
COC(=O)[C@@H]1C2CCC(C(=O)Nc3ccccc3)(CC2)[C@@H]1C(=O)OC,–,–,–,inactive
COc1ccc(/C(O)=C2/C(=O)C(=O)N(CCN(C)C)C2c2ccccc2)cc1Cl (stereo unspecified),4.66% (inactive),-4.09%,–,–
O=C(CCCn1c(=O)[nH]c2ccsc2c1=O)N1CCN(c2ccccn2)CC1,-23.2% (inactive),-2.15%,–,–
CC(C)Sc1nnc([C@@H]2CCCN2C(=O)OC(C)(C)C)o1,–,-3.74%,32.6 µM (active),–
CSC1=NCCN1C(=O)c1c(F)cccc1F,3% (inactive),10.5%,–,–
CCc1nc2ccc(C(=O)NCCc3ccco3)cc2nc1CC,–,5.81%,6.51 µM (active),–
Nc1ccc(S(=O)(=O)c2ccc(N)c(N)c2)cc1,1.95% (inactive),15.7%,–,–
Cc1cc2c(NCc3ccccc3)ncnc2s1,–,-12.9%,–,inactive
COc1ccc2c(c1)sc1nc(=O)ccn12,-19.5% (inactive),21.5%,–,–
Cc1ccccc1NC(=O)COC(=O)c1ccc(S(C)(=O)=O)c([N+](=O)[O-])c1,–,-15.7%,25.9 µM (active),–
Cc1cc(N/N=C/c2ccc(O)cc2O)nc(N2CCOCC2)n1,-0.596% (inactive),-4.63%,–,–
Cc1cccc(C)c1OCC(O)CNC(C)(C)C (stereo unspecified),-0.106% (inactive),8.88%,–,–
CC1CCN(CCCNC(=O)C2CCC(CNS(=O)(=O)c3cccc4nsnc34)CC2)CC1 (stereo unspecified),–,–,–,inactive
COC(=O)c1ccccc1NC(=O)C1=CC(c2cccs2)=NS(=O)(=O)N1C,14.1% (inactive),5.19%,–,–
CC(C(=O)NCc1ccc2c(c1)OCO2)N(c1ccccc1)S(C)(=O)=O (stereo unspecified),6.83% (inactive),7.31%,–,–

Compound,"lipid storage change, negative = inhibition",cell number change,Potency,outcome
CN(C)CCCNc1ccc(-c2cc(Nc3cccc(Cl)c3)ncn2)cn1,8.12% (inactive),7.36%,–,–
COc1ccc(S(N)(=O)=O)cc1-c1nnc2c3ccccc3c(C)nn12,-0.656% (inactive),-15.7%,–,–
O=C(NCc1ccc(N2CCCC2=O)cc1)c1ccc(F)cc1,0.839% (inactive),1.24%,–,–
Cc1cccc(C(=O)NCc2nnc(SCC(=O)Nc3nncs3)n2C)c1,23.4% (inactive),-2.14%,–,–
O=C(NC1CC2CCCC(C1)N2C(=S)NCCc1ccccc1)C1CC1 (stereo unspecified),-39.3% (inactive),-26.1%,–,–
O=C(CSc1ccc(Cl)cc1)Nn1cnnc1,–,7.58%,16.4 µM (active),–
CCCCn1c(-c2ccc(C(C)(C)C)cc2)nc2cc3[nH]c(=O)c(C(C)C)nc3cc21,-35.3% (inactive),-12.9%,–,–
COCCCNC(=O)CSc1nc2ccccc2c(=O)n1Cc1ccc2c(c1)OCO2,23.2% (inactive),-4.93%,–,–
Cn1c(=O)c2cc3c(nc2n(C)c1=O)CC(c1ccccc1)CC3=O (stereo unspecified),-3.1% (inactive),11.1%,–,–
COc1ccccc1CNc1cncnc1,-10.3% (inactive),7.04%,–,–
COc1ccc(S(=O)Cc2ccc(C(=O)NC3CC3)o2)cc1 (stereo unspecified),12% (inactive),13.8%,–,–
CCC(NS(=O)(=O)c1cccs1)c1ccc(C)cc1 (stereo unspecified),–,13.3%,0.164 µM (active),–
CCCn1c(N)c(C(=O)CN(C)CC(=O)Nc2cc(C)ccc2C)c(=O)[nH]c1=O,26.4% (inactive),15.5%,–,–
CCOc1ccc(C(C)=O)cc1CSC(=N)N,3.16% (inactive),0.606%,–,–
O=C(COC(=O)c1ccccc1O)Nc1cccc(S(=O)(=O)N2CCCC2)c1,–,-0.622%,2.91 µM (active),–
COc1cc(S(=O)(=O)N2CCC(c3nc4ccccc4s3)CC2)ccc1S(=O)(=O)N1CC(C)CC(C)C1 (stereo unspecified),5.49% (inactive),0.159%,–,–
CC1(C)CC(=O)C=C(Nc2ccc(F)cc2)C1,–,–,–,inactive
Cn1cc(CCC(=O)N2CCCC(CCC(=O)NCc3ccccc3F)C2)cn1 (stereo unspecified),6.07% (inactive),3.88%,–,–
CCN(CC)CCCN(C(=O)Cn1nnc(-c2ccc(OC)c(OC)c2)n1)C(C(=O)NC(C)(C)C)c1ccc(F)cc1 (stereo unspecified),-9.11% (inactive),-0.835%,–,–
CC(C)(C)c1ccc(C(=O)Nc2cccc3ncccc23)cc1,–,–,14.6 µM (active),–
CCOC(=O)Cn1nc(C)c(NC(=O)CCc2ccccc2)c1C,-3.97% (inactive),12.6%,–,–
CC(=O)C1=C(O)C(=O)N(CCc2c[nH]c3ccccc23)C1c1cccc(O)c1 (stereo unspecified),–,-19.8%,20.6 µM (active),–
CC(C)CN1CCN(Cc2cccn2-c2ccc(Cl)cn2)CC1CCO (stereo unspecified),5.56% (inactive),10.5%,–,–
